Laboratory results from PubChem BioAssay (EPA / NIEHS).
Several values for one entry are separate records, joined by “and”; a condition that tells them apart may be missing. Identical values can stand only once. Some compounds were tested as several samples or in several runs, with calls that do not always agree. Activity calls are given as the source filed them. Rule for the calls: active = hit-call score of the fitted dose curve at least 0.9, where 1 is the maximum; inactive = score below 0.9.

Columns and labels:
[1] = read-out: TIMP metallopeptidase inhibitor 2 (TIMP2), TIMP2 (gene 7077); assay: BSK_KF3CT_TIMP2: BioMAP Diversity Plus: KF3CT Assay for TIMP metallopeptidase inhibitor 2 (TIMP2) Biomarker Activity (AID 2283071); settings: primary human keratinocytes with fibroblasts; actives raise or lower the signal
Procedure, shortened: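 Keratinocyte–fibroblast co-culture, 24 h exposure; TIMP-2 ELISA, DMSO-normalised bidirectional fit. Parallel SRB (0.1%, TCA-fixed, 560 nm) total-protein staining gauges cytotoxicity.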

[2] = read-out: Transforming growth factor beta 1 (TGFb1), TGFB1 (gene 7040); assay: BSK_KF3CT_TGFb1: BioMAP Diversity Plus: KF3CT Assay for Transforming growth factor beta 1 (TGFb1) Biomarker Activity (AID 2283072); settings: primary human keratinocytes with fibroblasts; actives raise or lower the signal
Procedure, shortened: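 Signal changes in either direction, relative to DMSO, define activity here. TGF-b1 is read by ELISA from a human keratinocyte-fibroblast co-culture 24 h post-dose.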

[3] = read-out: Matrix Metallopeptidase 9 (MMP9), MMP9 (gene 4318); assay: BSK_KF3CT_MMP9: BioMAP Diversity Plus: KF3CT Assay for Matrix Metallopeptidase 9 (MMP9) Biomarker Activity (AID 2283074); settings: primary human keratinocytes with fibroblasts; actives raise or lower the signal;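 for AC50: MMP9 protein level quantified by ELISA in the co-culture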
Procedure, shortened: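 Keratinocyte plus foreskin fibroblast human primary skin co-culture was dosed with chemical and MMP-9 was quantified by ELISA 24 h later. Bidirectional curve fitting used DMSO as negative control and activity baseline.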

[4] = read-out: urokinase plasminogen activator (uPA), PLAU (gene 5328); assay: BSK_KF3CT_uPA: BioMAP Diversity Plus: KF3CT Assay for urokinase plasminogen activator (uPA) Biomarker Activity (AID 2283075); settings: primary human keratinocytes with fibroblasts; actives raise or lower the signal
Procedure, shortened: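 Human keratinocyte plus foreskin fibroblast primary co-culture exposed to chemical for 24 h. uPA levels were quantified by ELISA, and activity was fitted bidirectionally against a DMSO negative-control baseline.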

CD40, CD40 (gene 958) = assay: BSK_LPS_CD40: BioMAP Diversity Plus: LPS Assay for CD40 Biomarker Activity (AID 2283076); settings: primary human HUVEC with PBMC; actives raise or lower the signal
Procedure, shortened: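 Primary human umbilical vein endothelial cells co-cultured with peripheral blood mononuclear cells, LPS-stimulated, were dosed with chemical and read 24 h later. CD40 levels were measured by ELISA and fitted bidirectionally against DMSO as negative control and baseline.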

[5] = read-out: E-selectin (Homo sapiens) (UniProt P16581); assay: BSK_LPS_Eselectin: BioMAP Diversity Plus: LPS Assay for Eselectin Biomarker Activity (AID 2283077); settings: primary human HUVEC with PBMC; actives raise or lower the signal
Procedure, shortened: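 Human umbilical vein endothelial cells co-cultured with peripheral blood mononuclear cells under LPS stimulation; E-selectin measured by ELISA 24 h after chemical dosing. Activity fitted bidirectionally against DMSO as negative control and baseline.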

[6] = read-out: Interleukin-8 (IL8), CXCL8 (gene 3576); assay: BSK_LPS_IL8: BioMAP Diversity Plus: LPS Assay for Interleukin-8 (IL8) Biomarker Activity (AID 2283078); settings: primary human HUVEC with PBMC; actives raise or lower the signal
Procedure, shortened: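 Human umbilical vein endothelial cells co-cultured with PBMC were stimulated with LPS; IL-8 levels were measured by ELISA 24 h after chemical dosing. Activity was fitted bidirectionally against DMSO as negative control and baseline.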

[7] = BSK_LPS_SRB: Viability Assessment in the BioMAP Diversity Plus: LPS Assay (AID 2283079); settings: primary human HUVEC with PBMC;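 note: total protein by sulforhodamine B absorbance as a cytotoxicity measure; measured one day after compound addition; fitted in both directions against DMSO so loss or gain of signal counts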
Procedure, shortened: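 Human umbilical vein endothelial cells co-cultured with PBMC (LPS system) were dosed for 24 h. Total protein was stained with 0.1% sulforhodamine B after 10% TCA fixation, read at 560 nm, and fitted bidirectionally against DMSO baseline.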

[8] = read-out: Interleukin-1 alpha (IL1a), IL1A (gene 3552); assay: BSK_LPS_IL1a: BioMAP Diversity Plus: LPS Assay for Interleukin-1 alpha (IL1a) Biomarker Activity (AID 2283080); settings: primary human HUVEC with PBMC; actives raise or lower the signal
Procedure, shortened: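 Human umbilical vein endothelial cells co-cultured with peripheral blood mononuclear cells were LPS-stimulated and exposed to test chemicals for 24 h. IL-1 alpha was quantified by ELISA, with bidirectional curve fitting against DMSO as the negative control and baseline.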

[9] = read-out: C-C motif chemokine 2 (Homo sapiens) (UniProt P13500); assay: BSK_KF3CT_MCP1: BioMAP Diversity Plus: KF3CT Assay for Monocyte Chemoattractant Protein 1 (MCP1/CCL2) Biomarker Activity (AID 2283073); settings: primary human keratinocytes with fibroblasts; actives raise or lower the signal
Procedure, shortened: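 Human keratinocyte plus foreskin fibroblast primary co-culture exposed to chemical for 24 h. MCP-1 levels measured by ELISA. Bidirectional curve fitting relative to DMSO negative control as baseline.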

Measured: AC50

Sequence of E-selectin (Homo sapiens) (P16581 whole entry, looked up): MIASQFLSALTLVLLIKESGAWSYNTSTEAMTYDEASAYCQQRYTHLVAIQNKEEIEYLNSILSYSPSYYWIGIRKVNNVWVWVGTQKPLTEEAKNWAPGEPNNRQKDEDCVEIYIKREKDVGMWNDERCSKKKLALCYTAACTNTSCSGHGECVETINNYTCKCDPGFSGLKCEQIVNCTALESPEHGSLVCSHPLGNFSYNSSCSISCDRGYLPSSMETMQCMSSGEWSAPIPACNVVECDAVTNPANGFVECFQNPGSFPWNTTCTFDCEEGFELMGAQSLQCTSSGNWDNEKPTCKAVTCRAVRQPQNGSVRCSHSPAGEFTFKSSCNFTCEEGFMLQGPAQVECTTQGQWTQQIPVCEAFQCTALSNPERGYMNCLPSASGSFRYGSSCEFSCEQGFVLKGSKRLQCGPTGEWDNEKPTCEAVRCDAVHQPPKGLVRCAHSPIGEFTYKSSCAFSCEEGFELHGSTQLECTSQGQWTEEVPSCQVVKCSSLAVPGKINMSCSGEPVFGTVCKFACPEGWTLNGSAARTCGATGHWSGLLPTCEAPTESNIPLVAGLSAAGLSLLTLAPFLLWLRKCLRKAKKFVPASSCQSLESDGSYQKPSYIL

C=CC(C)(CCC=C(C)C)OC(C)=O (stereo not given)
inactive: [2] | CD40, CD40 (gene 958) | [5] | [6] | [7] | [8]
active: [1] 32 µM | [3] 30.4 µM | [4] 31.2 µM

CCCCC(CC)C(=O)O (stereo not given)
inactive: [1] | [2] | [3] | [4] | CD40, CD40 (gene 958) | [5] | [6] | [7] | [8]

O=C(O)CCC(F)(F)C(F)(F)C(F)(F)C(F)(F)C(F)(F)C(F)(F)F
inactive: [1] | [3] | [4] | CD40, CD40 (gene 958) | [5] | [7] | [8]
active: CD40, CD40 (gene 958) 15.6 µM | [6] 30 µM and 51.1 µM and 38.9 µM | [8] 12.9 µM and 30 µM

CCCCCCCCCCCCCCC
inactive: [1] | [2] | [3] | [4] | CD40, CD40 (gene 958) | [5] | [6] | [7] | [8]

Oc1ccc(Cc2ccccc2O)cc1
inactive: [1] | [9] | [3] | [4] | CD40, CD40 (gene 958) | [5] | [6] | [7] | [8]

O=C1NS(=O)(=O)c2ccccc21
inactive: [1] | [2] | [3] | [4] | CD40, CD40 (gene 958) | [5] | [6] | [7] | [8]

C=CC(=O)OCCC(F)(F)C(F)(F)C(F)(F)C(F)(F)C(F)(F)C(F)(F)C(F)(F)C(F)(F)F
inactive: [1] | [9] | [4] | CD40, CD40 (gene 958) | [5] | [6] | [7] | [8]
active: [3] 12.6 µM and 8.83 µM

CC(=O)Nc1ccc(O)cc1
inactive: [1] | [2] | [3] | [4] | CD40, CD40 (gene 958) | [5] | [6] | [7] | [8]

O=C(O)C(F)(F)OC(F)(F)C(F)(F)OC(F)(F)C(F)(F)OC(F)(F)C(F)(F)C(F)(F)C(F)(F)F
active: [1] 8.14 µM and 7.33 µM | [9] 8.05 µM and 8.01 µM | [3] 8.13 µM and 8.24 µM | [4] 14.5 µM and 15.7 µM | CD40, CD40 (gene 958) 30 µM and 36.5 µM | [5] 54.1 µM and 50.8 µM | [6] 47.5 µM and 26 µM | [7] 54.4 µM and 50.9 µM | [8] 44.4 µM and 40.1 µM

O=P(O)(O)CCC(F)(F)C(F)(F)C(F)(F)C(F)(F)C(F)(F)C(F)(F)C(F)(F)C(F)(F)F
active: CD40, CD40 (gene 958) 30 µM | [7] 35.3 µM
inactive: [1] | [3] | [4] | CD40, CD40 (gene 958) | [5] | [6] | [7] | [8]

OCC(F)(F)C(F)(F)C(F)(F)C(F)(F)C(F)(F)C(F)(F)C(F)(F)C(F)(F)C(F)(F)C(F)(F)C(F)(F)F
active: [8] 186 nM and 202 nM
inactive: [1] | [3] | [4] | CD40, CD40 (gene 958) | [5] | [6] | [7]

O=C(CC(=O)C(F)(F)C(F)(F)C(F)(F)F)c1cccs1
inactive: [1] | [4] | CD40, CD40 (gene 958) | [5] | [6] | [8]
active: [3] 2.38 µM and 4.67 µM | CD40, CD40 (gene 958) 22.9 µM | [7] 26.4 µM and 37.3 µM

O=S(=O)(O)C(F)(F)C(F)(F)C(F)(F)C(F)(F)C(F)(F)C(F)(F)C(F)(F)C(F)(F)C(F)(F)C(F)(F)F
active: [3] 11.9 µM and 5.3 µM | CD40, CD40 (gene 958) 13.3 µM and 16.5 µM | [5] 24.7 µM and 768 nM | [6] 23.4 µM and 20.3 µM | [8] 19.4 µM
inactive: [1] | [9] | [4] | [7] | [8]

COc1cc(OC)nc(NC(=O)NS(=O)(=O)Nc2ccccc2C(=O)N(C)C)n1
active: [6] 0.055 µM | [8] 0.0637 µM
inactive: [1] | [2] | [3] | [4] | CD40, CD40 (gene 958) | [5] | [7]

CCOC(=O)CN[C@@H](C(=O)N1CC[C@H]1C(=O)NCc1ccc(/C(N)=N/O)cc1)C1CCCCC1
inactive: [1] | [2] | [3] | [4] | CD40, CD40 (gene 958) | [5] | [6] | [7] | [8]

CCCCCc1ccc(O)cc1
active: [1] 10.4 µM | [2] 5.62 µM | [3] 20 µM | [4] 14.8 µM | CD40, CD40 (gene 958) 29.5 µM | [5] 31.4 µM | [6] 36.1 µM | [7] 28.4 µM | [8] 31.7 µM

COc1cccc(O)c1
inactive: [1] | [2] | [3] | [4] | CD40, CD40 (gene 958) | [5] | [6] | [7] | [8]

CCCCCCCCCCCCOS(=O)(=O)O
inactive: CD40, CD40 (gene 958) | [5] | [6] | [8]
active: [1] 29.3 µM | [2] 33.4 µM | [3] 30.9 µM | [4] 31.1 µM

CC(C)(C)c1ccc(O)c(O)c1
active: [3] 20 µM | CD40, CD40 (gene 958) 20 µM | [5] 33.4 µM | [6] 30.6 µM | [7] 31.4 µM | [8] 29.3 µM
inactive: [1] | [2] | [4]

Oc1cc2ccccc2cc1O
inactive: [1] | [2] | [3] | [4] | CD40, CD40 (gene 958) | [5] | [6] | [7] | [8]

NC(=NCCCCCCN=C(N)/N=C(\N)Nc1ccc(Cl)cc1)/N=C(\N)Nc1ccc(Cl)cc1
active: [1] 5.01 µM | [2] 2.35 µM | [3] 2.67 µM | [4] 4.99 µM | CD40, CD40 (gene 958) 5.33 µM | [6] 2.36 µM | [7] 5.33 µM | [8] 4.94 µM

CN(C)CCOC(c1ccccc1)c1ccccc1
inactive: [1] | [2] | [3] | [4] | CD40, CD40 (gene 958) | [5] | [6] | [7] | [8]

CN(CCO)S(=O)(=O)C(F)(F)C(F)(F)C(F)(F)C(F)(F)C(F)(F)C(F)(F)C(F)(F)C(F)(F)F
inactive: [1] | [3] | [4] | CD40, CD40 (gene 958) | [5] | [6] | [7] | [8]
active: [6] 4.94 µM

O=P(O)(O)CCC(F)(F)C(F)(F)C(F)(F)C(F)(F)C(F)(F)C(F)(F)F
inactive: [1] | [3] | [4] | CD40, CD40 (gene 958) | [5] | [6] | [7] | [8]

CC1=NN(c2ccccc2)C(=O)C1
inactive: [1] | [2] | [3] | [4] | CD40, CD40 (gene 958) | [5] | [6] | [7] | [8]

Oc1c(Cl)cc(Cl)cc1Sc1cc(Cl)cc(Cl)c1O
active: [1] 1.96 µM and 2.15 µM | [3] 1.88 µM and 2.08 µM | [4] 3.48 µM and 3.57 µM | CD40, CD40 (gene 958) 14.2 µM | [5] 35.1 µM and 31.9 µM | [6] 36.5 µM and 33.4 µM | [7] 20 µM and 6.67 µM | [8] 35.4 µM and 35.6 µM

CCCCCCCCCCCC
inactive: CD40, CD40 (gene 958) | [7]
active: [1] 7.91 µM and 9.05 µM | [3] 6.78 µM and 7.3 µM | [4] 11.1 µM | CD40, CD40 (gene 958) 20 µM | [5] 30.5 µM and 32.7 µM | [6] 33.1 µM and 30.7 µM | [8] 14.4 µM and 29.6 µM

C=COC(=O)C(C)(C)CCCCCC
inactive: [2]
active: [1] 27.6 µM | [3] 33 µM | [4] 28 µM | CD40, CD40 (gene 958) 31.7 µM | [5] 30.6 µM | [6] 33.1 µM | [7] 34.6 µM | [8] 33.6 µM

O=C(O)CCC(F)(F)C(F)(F)C(F)(F)C(F)(F)C(F)(F)F
inactive: [1] | [9] | [3] | [4] | CD40, CD40 (gene 958) | [5] | [6] | [7] | [8]
active: [6] 5.95 µM
